The values that follow come from PubChem BioAssay (EPA / NIEHS).

Assay [1] in a line: CCTE_Shafer_MEA_dev_active_electrodes_number: CCTE's Neural Network Formation Assay for Number of Active Electrodes, Shafer Lab (AID 2284040; active means hit-call score of the fitted dose curve at least 0.9, where 1 is the maximum;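 on AC50: potency for loss of active electrodes versus DMSO so lower counts are hits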). The gist of the method: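 Rat cortical primary cultures, 1.5 x 10^5 cells/well, PEI-coated MEA, laminin drop. Continuous exposure DIV 0–12; full media/compound change DIV 5, 9. Readout: electrodes with mean firing ≥5 spikes/min; AUC across days; loss vs DMSO.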

Assay [2] is described as follows: CCTE_Shafer_MEA_dev_burst_rate: CCTE's Neural Network Formation Assay for Burst Rate, Shafer Lab (AID 2284042).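 On AC50: potency for loss of burst rate below DMSO control.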 The gist of the method:
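Primary rat cortical neurons on PEI-coated 48-well MEA plates (laminin added with cells at plating) (16 electrodes/well), exposed from plating to day 12, dosing renewed at DIV 5 and 9. Burst rate averaged over active electrodes, recorded DIV 5, 7, 9, 12, summarized as AUC; loss versus DMSO.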

Assay [3] in a line: CCTE_Shafer_MEA_dev_bursting_electrodes_number: CCTE's Neural Network Formation Assay for Number of Bursting Electrodes, Shafer Lab (AID 2284043; active means hit-call score of the fitted dose curve at least 0.9, where 1 is the maximum;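 on AC50: potency is for loss of bursting electrodes relative to DMSO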). The gist of the method:
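Primary rat cortical neurons were cultured on PEI-coated 48-well MEA plates (16 electrodes/well) and exposed from plating through day 12, with compound renewed at feeds on DIV 5 and 9. Electrodes bursting ≥1 per 2 min were counted on DIV 5, 7, 9, 12; trapezoidal AUC taken.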

Assay [4] in a line: CCTE_Shafer_MEA_dev_per_burst_interspike_interval: CCTE's Neural Network Formation Assay for Burst Interspike Interval, Shafer Lab (AID 2284044).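 Further: mean spike spacing inside bursts as AUC over recordings on days 5 7 9 12.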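 On AC50: potency for a decrease of within-burst interspike interval below DMSO level.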 The gist of the method: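 Developmental network-formation MEA in primary rat cortical cultures with exposure spanning days 0–12. Within-burst ISI is averaged per well and integrated across recording days by area under the curve, with DMSO as negative control baseline.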

Assay [5] is described as follows: CCTE_Shafer_MEA_dev_burst_duration_mean: CCTE's Neural Network Formation Assay for Mean Burst Duration, Shafer Lab (AID 2284045).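 On AC50: curve fitted for loss meaning shorter burst duration than DMSO.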 Summed up: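 Primary rat cortical neurons on PEI-coated 16-electrode MEA wells, exposed from plating through day 12 with compound renewed at DIV 5 and 9; spontaneous activity recorded days 5, 7, 9, 12. Well-mean burst duration collapsed as trapezoidal AUC, fitted for loss versus DMSO.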

Assay [6] in a line: CCTE_Shafer_MEA_dev_interburst_interval_mean: CCTE's Neural Network Formation Assay for Mean Interburst Interval, Shafer Lab (AID 2284046).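 Further: well-mean interburst interval of bursting electrodes as AUC over four recording days; curve fitted for decrease in interburst interval relative to DMSO.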 Summed up:
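Recordings on days 5, 7, 9 and 12 give well-mean interburst interval across actively bursting electrodes, summarized as area under the curve. Cultures: rat cortical neurons, continuous exposure from day 0, compound renewed at feeds; decrease analyzed versus DMSO.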

Assay [7] can be described thus: CCTE_Shafer_MEA_dev_inter_network_spike_interval_mean: CCTE's Neural Network Formation Assay for Mean Inter-network Spike Interval, Shafer Lab (AID 2284047).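 On AC50: potency for a decrease in mean inter-network spike interval below DMSO.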 The gist of the method: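 Primary rat cortical neurons on 16-electrode MEA wells, exposed from plating day 0 through DIV 12, compound renewed at DIV 5 and 9 media changes. Mean interval between network-spike peaks recorded DIV 5, 7, 9, 12; collapsed as trapezoidal AUC, fitted downward versus DMSO.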

Assay [8] in a line: CCTE_Shafer_MEA_dev_network_spike_number: CCTE's Neural Network Formation Assay for Number of Network Spikes, Shafer Lab (AID 2284048).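 Further: synchronized bursts across electrodes counted on days 5 7 9 12 and integrated as AUC.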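 On AC50: fit as a loss of signal meaning fewer network spikes than DMSO.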 The gist of the method:
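Primary rat cortical neurons were seeded at 1.5 x 10^5 cells/well on PEI-coated 16-electrode MEA wells with laminin, exposed from plating day 0, compound renewed at DIV 5 and 9. Network spikes were recorded on days 5, 7, 9, 12 and summarized as trapezoidal AUC versus DMSO.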

The subject of a further assay is DIO2 (gene 1734). Briefly: CCTE_GLTED_hDIO2: CCTE's human Deiodinase 2 (DIO2) Inhibition Assay, Great Lakes Toxicology and Ecology Division (GLTED) Lab (AID 2284050; active means hit-call score of the fitted dose curve at least 0.9, where 1 is the maximum). Summed up:
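In this cell-free test, chemicals are exposed to human deiodinase type 2 for 3 hours. Released iodide is determined spectrophotometrically via the Sandell-Kolthoff method, and signal loss relative to DMSO is fitted.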

Molecules are shown by their SMILES. Where “and” joins values, the source holds several entries; their conditions need not be identical. Identical values can stand only once. Records with an inconclusive call do not appear. Some structures have more than one record in an assay (separate samples or runs), and their calls can disagree. Calls of active or inactive are those of the source. How the source made its calls, unless noted: active means hit-call score of the fitted dose curve at least 0.9, where 1 is the maximum; inactive means score below 0.9.

`C=C(C)[C@H]1Cc2c(ccc3c2O[C@@H]2COc4cc(OC)c(OC)cc4[C@@H]2C3=O)O1`: the AC50 in assay [1] was 25.2 nM (active) and 14.1 nM (active); in assay [2], 17.3 nM (active) and 6.73 nM (active); in assay [3], 22.8 nM (active) and 12.4 nM (active); in assay [4], 36.4 nM (active) and 32.6 nM (active); in assay [5] it was 29.8 nM (active) and 31 nM (active); in assay [6], 41.4 nM (active) and 31.6 nM (active). The concentration at half-maximal activity (AC50) was 20.1 nM (active) and 26.2 nM (active) in assay [7]; 14 nM (active) and 10.7 nM (active) in assay [8]. For the same molecule, the call with DIO2 (gene 1734) was inactive.

For `CCOP(=S)(OCC)Oc1ccc([N+](=O)[O-])cc1`, the outcome in assay [1], in [2], in [3], in assay [4], in [5] and in assay [6] was inactive. Besides, the molecule was called inactive in assay [7] and in assay [8].

Consider `CCCSP(=O)(OCC)SCCC`, for which the concentration at half-maximal activity (AC50) in assay [1] was 27.9 µM (active) and 50.5 µM (active); in assay [3], 24.9 µM (active) and 22.7 µM (active). The outcome in assay [2], in assay [4], in assay [5], in [6], in assay [7] and in [8] was inactive.

Consider `CCOP(=O)(OCC)Oc1cc(C)nc(C(C)C)n1`, for which the outcome in assay [1], in assay [2], in assay [3], in [4], in assay [5] and in assay [6] was inactive. Also, the molecule was classed as inactive in assay [7] and in assay [8].

Regarding `CCNc1nc(Cl)nc(NC(C)(C)C#N)n1`, in the assay with DIO2 (gene 1734), the outcome was inactive.

With `CCOP(=S)(OCC)OC(Cl)C(Cl)(Cl)Cl` (stereo not given), the AC50 in [1] is 50 µM (active) and 22.9 µM (active); in [2], 77.2 µM (active) and 23.6 µM (active); in assay [3], 31.8 µM (active) and 23.2 µM (active); in [4] it was 23.4 µM (active); in [5], 23.4 µM (active); in assay [6] it was 50 µM (active) and 13.7 µM (active). Besides, the half-maximal activity concentration (AC50) in [7] was 13.1 µM (active); in assay [8], 23.1 µM (active). Besides, the call in [4], in assay [5], in assay [7] and in assay [8] was inactive.

Consider `CN(C)[C@@H]1C(=O)C(C(N)=O)=C(O)[C@@]2(O)C(=O)C3=C(O)c4c(O)cccc4[C@@](C)(O)[C@H]3[C@H](O)[C@@H]12`, for which the concentration at half-maximal activity (AC50) is 50 µM (active) in assay [1]; 22.7 µM (active) in assay [3]; 100 µM (active) and 61.6 µM (active) with DIO2 (gene 1734). Also, the molecule was classed as inactive in assay [2], in assay [4], in assay [5], in [6], in assay [7] and in [8].

Turning to `CC(C)N(C(=O)SCC(Cl)=C(Cl)Cl)C(C)C`, the concentration at half-maximal activity (AC50) in assay [1] was 27 µM (active); in assay [3], 15 µM (active). In addition, the molecule was called inactive in assay [2], in assay [5], in assay [6], in [7] and in [8].

On to `CCCSP(=O)(OCC)Oc1ccc(Br)cc1Cl` (stereo not given), for which the molecule was classed as inactive in assay [1], in assay [2], in assay [3], in assay [4], in assay [5] and in assay [6]. Moreover, the outcome in assay [7] and in assay [8] was inactive.

Consider `CCOP(=S)(Oc1cnc(C(C)(C)C)nc1)OC(C)C` (stereo not given), for which the AC50 in assay [1] was 93.2 µM (active) and 14.9 µM (active); in assay [2], 14.3 µM (active); in [3], 91.8 µM (active) and 12 µM (active); in assay [4] it was 12 µM (active); in assay [6], 50 µM (active) and 16.6 µM (active); in assay [8], 14.8 µM (active). Besides, the molecule was called inactive in assay [2], in assay [4], in assay [5], in [7] and in assay [8].

On to `CCCCSP(=O)(SCCCC)SCCCC`, for which the half-maximal activity concentration (AC50) is 34.3 µM (active) and 15.2 µM (active) in [1]; 71.4 µM (active) in assay [2]; 32 µM (active) and 15.8 µM (active) in assay [3]; 50 µM (active) and 18.8 µM (active) in assay [4]; 63.3 µM (active) and 49.9 µM (active) in assay [6]. The call in [2], in assay [5], in [7] and in assay [8] was inactive.

As to `C[Si](Cn1cncn1)(c1ccc(F)cc1)c1ccc(F)cc1`, the AC50 in assay [1] was 4.26 µM (active); in assay [3] it was 8.85 µM (active). Moreover, the call in assay [2], in [4], in assay [5], in [6], in assay [7] and in [8] was inactive.

As to `CCCOCC(=Nc1ccc(Cl)cc1C(F)(F)F)n1ccnc1`, in the assay on DIO2 (gene 1734), the half-maximal activity concentration (AC50) was 2.92 µM (active).

`COP(=O)(NC(C)=O)SC` (stereo not given): the result in assay [1], in [2], in assay [3], in assay [4], in assay [5] and in [6] was inactive. The call in assay [7] and in assay [8] was inactive.

Consider `C[N+]1(C)CCCCC1`, for which the concentration at half-maximal activity (AC50) in assay [1] is 15 µM (active). For the same molecule, the result in assay [2], in [3], in assay [4], in [5], in assay [6] and in assay [7] was inactive. Moreover, the molecule was classed as inactive in assay [8].

Consider `COP(=O)(OC)OC(Br)C(Cl)(Cl)Br` (stereo not given), for which the half-maximal activity concentration (AC50) is 7.62 µM (active) and 14.8 µM (active) in assay [1]; 7.93 µM (active) and 13.3 µM (active) in assay [2]; 6.36 µM (active) and 12.9 µM (active) in assay [3]; 9.62 µM (active) and 16 µM (active) in [4]; 12.8 µM (active) in assay [5]; 8.78 µM (active) and 10.1 µM (active) in assay [6]. Also, the AC50 in assay [7] was 2.15 µM (active); in assay [8] it was 3.48 µM (active) and 13.2 µM (active). The molecule was classed as inactive in assay [5] and in assay [7].

Regarding `CON=C(C(=O)OC)c1ccccc1CON=C(C)c1cccc(C(F)(F)F)c1`, the AC50 in [1] is 775 nM (active) and 838 nM (active); in [2], 655 nM (active) and 1.28 µM (active); in assay [3], 728 nM (active) and 758 nM (active); in [4] it was 1.53 µM (active) and 2.32 µM (active); in [5], 674 nM (active) and 995 nM (active); in assay [6] it was 1.32 µM (active) and 798 nM (active). Besides, the AC50 in [7] is 969 nM (active) and 1.72 µM (active); in assay [8], 632 nM (active) and 884 nM (active).

Consider `CC1=NNC(=O)N(/N=C/c2cccnc2)C1`, for which the result in assay [2], in [3], in assay [4], in assay [6], in assay [7] and in [8] was inactive. Besides, in [5], the AC50 was 24.8 µM (active).

Consider `COP(=O)(OC)C(O)C(Cl)(Cl)Cl` (stereo not given), for which the AC50 in assay [1] is 11.6 µM (active); in [3], 36.9 µM (active) and 15 µM (active); in assay [4], 90.8 µM (active); in assay [8], 2.98 µM (active). In addition, the outcome in [2], in assay [4], in assay [5], in [6], in [7] and in [8] was inactive.
